# Measurements taken from PubChem BioAssay (NCATS).
# A number with no mark means an inactive call. Inconclusive results are not listed. A call without a number means that no potency is given here. Activity calls are given as the source filed them. Unless noted, the call rests on the fitted dose curve; in most records, active means well fitted curve in the direction sought with a large enough effect; inconclusive means small, poorly fitted or top-dose-only effect, or another doubt; inactive means no such curve, though single readings can be large; an effect the other way counts as inactive or inconclusive.
# Key:
# [1] = target: Cytochrome P450 1A2 (Homo sapiens) (UniProt P05177); test: p450-cyp1a2 (AID 410; calls by dose curve; further: potency means the concentration at half of the fitted maximal effect)
# Summary of the method: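 Luminescent demethylation readout: Luciferin-ME (100uM, equal to Km) turned over by 20nM CYP1A2 for 60 min at room temperature after NADPH regeneration addition, following 10 min compound preincubation. Normalization used 57 uM furafylline as full inhibition.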
# [2] = target: Glucocorticoid receptor (Homo sapiens) (UniProt P04150); test: GR-GFP Redistribution (AID 450;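 active means compounds whose dose series gives a full or clear partial fitted curve of increased nuclear translocation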; further: potency means the concentration at half of the fitted maximal effect)
# [3] = target: Glucocorticoid receptor (Homo sapiens) (UniProt P04150); test: GR-EFC Redistribution (AID 451; calls by dose curve; further: potency means the concentration at half of the fitted maximal effect); conditions: CHO-K1 GR-EFC translocation, beta-gal luminescence, 2 h
# Summary of the method: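 CHO-K1 cells expressing nuclear EA and GR-ED fragments of b-gal; compounds titrated up to 46 uM final, 2 h at 37 C. GR nuclear translocation read as complemented b-gal luminescence after 1 h RT detection.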
# [4] = target: Mitogen-activated protein kinase 10 (Mus musculus) (UniProt Q61831); test: JNK3 AlphaScreen Assay (AID 530; active means well fitted curve in either direction with a large enough effect, not every such curve was filed as active;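 further: kinase came from lysate of stimulated human HepG2 cells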; further: potency means the concentration at half of the fitted maximal effect)
# Summary of the method: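 Activity was read by AlphaScreen after JNK3-containing HepG2 lysate (cytokine pre-activated) phosphorylated biotinylated GST-cJun with 10 uM ATP at room temperature. Phospho-Ser73 cJun antibody with Protein-A acceptor beads provided detection.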
# [5] = target: 3',5'-cyclic-AMP phosphodiesterase 4B (Homo sapiens) (UniProt Q07343); test: qHTS Assay for Inhibitors of PDE-IV (AID 607; active means well fitted activation curve with a large enough effect in the main read-out, with a control signal flat, not every such curve was filed as active)
# Summary of the method: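 HEK293 ACTOne cells with CNG channel (1000/well), endogenous PDE4; membrane potential dye, compounds up to 22.9 uM final. Fluorescence Ex 535/Em 590; RO 20-1724 (100 uM final) as reference.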
# [6] = target: Cytochrome P450 2C9 (Homo sapiens) (UniProt P11712); test: qHTS Assay for Inhibitors and Substrates of Cytochrome P450 2C9 (AID 883); further: nearly all actives have a fitted effect of over 60% in size; further: potency means the concentration at half of the fitted maximal effect
# Summary of the method: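 Signal: luciferase luminescence reporting luciferin produced by CYP2C9. Conditions: 10nM enzyme, Luciferin-H 100uM at KM, 25mM KPO4, 37C, 60 min NADPH-driven reaction. Reference: 57uM sulphaphenazole as 100% inhibition.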
# [7] = target: Cytochrome P450 2D6 (Homo sapiens) (UniProt P10635); test: qHTS Assay for Inhibitors and Substrates of Cytochrome P450 2D6 (AID 891); further: nearly all actives have a fitted effect of over 60% in size; further: potency means the concentration at half of the fitted maximal effect
# Summary of the method: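 Luminescent read-out of luciferin formed by 5 nM human CYP2D6 demethylating 30 uM Luciferin-ME EGE (Km level) over 60 min at room temperature after NADPH regeneration addition. Data normalized to full inhibition by 1.43 uM quinidine.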
# [8] = target: Cytochrome P450 2C19 (Homo sapiens) (UniProt P33261); test: qHTS Assay for Inhibitors and Substrates of Cytochrome P450 2C19 (AID 899); further: nearly all actives have a fitted effect of over 60% in size; further: potency means the concentration at half of the fitted maximal effect
# Summary of the method: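 Signal comes from luciferase acting on luciferin released by CYP2C19-mediated hydroxylation of Luciferin-H EGE, 10uM (KM). Assay mix: 5nM enzyme, 50mM KPO4; 60 min at 37C with NADPH regeneration. Data normalized against 57uM ketoconazole.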
# [9] = target: DNA dC->dU-editing enzyme APOBEC-3G (Homo sapiens) (UniProt Q9HC16); test: qHTS for inhibitors of Vif-A3G interactions: Validation (AID 588379)
# Summary of the method: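 Yellow fluorescence (Ex 488, Em 500-530) of Vif-coexpressing HeLa A3G-eYFP cells, scanned by Acumen cytometer, reports blocked A3G degradation. Cells plated at 700/well overnight at 37 deg C before compound addition, then a further overnight compound incubation at 37 deg C.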
# [10] = target: Luciferin 4-monooxygenase (Photinus pyralis) (UniProt P08659); test: Biochemical firefly luciferase enzyme assay for NPC (AID 624030);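 further: purified P. pyralis luciferase at 10 nM with luciferin and ATP substrate; series mostly up to about 59 µM; nearly all actives have a fitted effect of over 70% in size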
# Summary of the method: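 Purified P. pyralis luciferase at 10 nM in 50 mM Tris Acetate (final), luminescence read within 5 minutes of enzyme addition to compounds. Activity normalised to PTC124 versus DMSO; concentration-response curves classed by r2, magnitude and activity.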
# [11] = target: Cytochrome P450 3A4 (Homo sapiens) (UniProt P08684); test: qHTS Assay for Activators of Cytochrome P450 3A4 (AID 885); further: nearly all actives have a fitted effect of over 65% in size
# Summary of the method: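 Human CYP3A4 dealkylates Luciferin-PPXE to luciferin, which luciferase detection converts to light. Substrate was at its KM (25uM), buffer 200mM KPO4, reaction 60 min at RT.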
# [12] = target: Cytochrome P450 3A4 (Homo sapiens) (UniProt P08684); test: qHTS Assay for Inhibitors and Substrates of Cytochrome P450 3A4 (AID 884); further: potency means the concentration at half of the fitted maximal effect; nearly all actives have a fitted effect of over 50% in size
# Summary of the method: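 Luminescent readout of luciferin produced by CYP3A4 (20 nM) dealkylation of Luciferin-PPXE, 25 uM (its KM). NADPH-driven reaction ran 60 min at RT after 10 min compound preincubation; data scaled to 57 uM ketoconazole as 100% inhibition.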
# Sequence of Cytochrome P450 2C9 (Homo sapiens) (P11712 whole entry, looked up): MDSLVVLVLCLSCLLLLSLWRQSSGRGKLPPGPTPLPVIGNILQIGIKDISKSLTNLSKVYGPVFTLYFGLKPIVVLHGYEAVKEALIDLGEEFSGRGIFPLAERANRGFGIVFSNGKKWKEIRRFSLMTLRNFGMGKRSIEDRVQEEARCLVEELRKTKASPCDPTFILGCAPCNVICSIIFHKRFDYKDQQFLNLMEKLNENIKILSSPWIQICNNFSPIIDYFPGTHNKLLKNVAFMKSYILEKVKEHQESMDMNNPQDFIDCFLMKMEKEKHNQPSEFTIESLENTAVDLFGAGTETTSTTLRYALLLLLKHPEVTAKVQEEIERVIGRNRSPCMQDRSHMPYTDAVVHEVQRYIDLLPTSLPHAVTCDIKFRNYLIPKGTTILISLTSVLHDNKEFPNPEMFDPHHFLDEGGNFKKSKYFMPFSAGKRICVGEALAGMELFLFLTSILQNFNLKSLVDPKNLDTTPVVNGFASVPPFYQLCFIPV
# Sequence of Cytochrome P450 1A2 (Homo sapiens) (P05177 whole entry, looked up): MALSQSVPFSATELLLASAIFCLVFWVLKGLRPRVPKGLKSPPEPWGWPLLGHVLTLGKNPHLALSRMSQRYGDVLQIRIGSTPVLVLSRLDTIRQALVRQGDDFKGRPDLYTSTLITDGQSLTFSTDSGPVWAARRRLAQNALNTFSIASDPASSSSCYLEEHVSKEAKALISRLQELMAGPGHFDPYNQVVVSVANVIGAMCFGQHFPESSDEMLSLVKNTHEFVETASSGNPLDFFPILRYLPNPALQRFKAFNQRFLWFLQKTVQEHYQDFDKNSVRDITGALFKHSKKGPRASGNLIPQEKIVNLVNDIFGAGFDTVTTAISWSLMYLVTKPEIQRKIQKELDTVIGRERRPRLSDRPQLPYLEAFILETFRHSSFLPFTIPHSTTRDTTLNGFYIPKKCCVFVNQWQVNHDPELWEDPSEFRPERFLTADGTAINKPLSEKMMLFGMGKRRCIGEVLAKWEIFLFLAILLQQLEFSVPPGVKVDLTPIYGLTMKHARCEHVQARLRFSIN
# Sequence of Cytochrome P450 2D6 (Homo sapiens) (P10635 whole entry, looked up): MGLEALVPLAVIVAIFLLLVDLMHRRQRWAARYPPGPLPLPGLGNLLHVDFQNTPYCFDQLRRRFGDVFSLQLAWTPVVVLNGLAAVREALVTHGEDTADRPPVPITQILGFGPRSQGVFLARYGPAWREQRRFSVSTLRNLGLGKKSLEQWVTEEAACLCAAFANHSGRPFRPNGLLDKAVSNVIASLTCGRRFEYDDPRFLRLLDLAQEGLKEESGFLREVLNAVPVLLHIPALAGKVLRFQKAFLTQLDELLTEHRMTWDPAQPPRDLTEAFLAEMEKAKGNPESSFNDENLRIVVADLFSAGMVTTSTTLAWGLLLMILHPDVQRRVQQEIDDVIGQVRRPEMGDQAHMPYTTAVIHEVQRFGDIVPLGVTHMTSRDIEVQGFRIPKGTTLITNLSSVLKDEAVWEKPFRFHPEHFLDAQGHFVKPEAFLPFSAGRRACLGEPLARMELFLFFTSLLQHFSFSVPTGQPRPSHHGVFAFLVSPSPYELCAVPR
# Sequence of Cytochrome P450 3A4 (Homo sapiens) (P08684 whole entry, looked up): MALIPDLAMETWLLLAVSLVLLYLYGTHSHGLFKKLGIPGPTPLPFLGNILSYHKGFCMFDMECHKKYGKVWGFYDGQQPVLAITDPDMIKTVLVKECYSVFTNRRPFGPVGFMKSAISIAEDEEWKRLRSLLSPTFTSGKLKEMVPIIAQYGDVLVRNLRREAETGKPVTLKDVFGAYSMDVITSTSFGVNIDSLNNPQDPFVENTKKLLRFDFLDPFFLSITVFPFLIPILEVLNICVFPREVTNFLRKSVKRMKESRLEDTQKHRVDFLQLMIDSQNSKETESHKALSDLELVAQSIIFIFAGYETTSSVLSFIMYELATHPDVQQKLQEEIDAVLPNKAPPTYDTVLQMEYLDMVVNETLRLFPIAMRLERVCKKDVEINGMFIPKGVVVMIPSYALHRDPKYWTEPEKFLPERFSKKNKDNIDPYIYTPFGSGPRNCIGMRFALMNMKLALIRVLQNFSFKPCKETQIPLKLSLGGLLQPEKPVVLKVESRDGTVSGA
# Sequence of 3',5'-cyclic-AMP phosphodiesterase 4B (Homo sapiens) (Q07343 whole entry, looked up): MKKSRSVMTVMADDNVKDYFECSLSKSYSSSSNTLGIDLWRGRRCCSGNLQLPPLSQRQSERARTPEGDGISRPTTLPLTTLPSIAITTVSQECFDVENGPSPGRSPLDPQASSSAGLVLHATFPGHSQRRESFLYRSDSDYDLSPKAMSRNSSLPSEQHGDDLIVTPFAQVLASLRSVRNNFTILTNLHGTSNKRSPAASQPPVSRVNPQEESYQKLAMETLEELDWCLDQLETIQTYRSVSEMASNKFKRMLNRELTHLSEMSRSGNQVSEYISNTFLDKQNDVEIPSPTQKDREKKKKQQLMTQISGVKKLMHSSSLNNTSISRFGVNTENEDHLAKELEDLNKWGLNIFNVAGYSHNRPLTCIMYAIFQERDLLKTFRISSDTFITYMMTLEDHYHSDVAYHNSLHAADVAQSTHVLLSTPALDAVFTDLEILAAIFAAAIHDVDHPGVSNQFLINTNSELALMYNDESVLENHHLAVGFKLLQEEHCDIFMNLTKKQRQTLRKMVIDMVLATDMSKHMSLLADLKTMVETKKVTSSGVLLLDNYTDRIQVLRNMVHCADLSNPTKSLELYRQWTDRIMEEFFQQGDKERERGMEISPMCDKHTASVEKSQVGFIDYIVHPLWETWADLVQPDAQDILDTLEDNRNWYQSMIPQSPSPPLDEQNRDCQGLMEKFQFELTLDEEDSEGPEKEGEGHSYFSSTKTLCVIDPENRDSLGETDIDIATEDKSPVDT
# Sequence of Cytochrome P450 2C19 (Homo sapiens) (P33261 whole entry, looked up): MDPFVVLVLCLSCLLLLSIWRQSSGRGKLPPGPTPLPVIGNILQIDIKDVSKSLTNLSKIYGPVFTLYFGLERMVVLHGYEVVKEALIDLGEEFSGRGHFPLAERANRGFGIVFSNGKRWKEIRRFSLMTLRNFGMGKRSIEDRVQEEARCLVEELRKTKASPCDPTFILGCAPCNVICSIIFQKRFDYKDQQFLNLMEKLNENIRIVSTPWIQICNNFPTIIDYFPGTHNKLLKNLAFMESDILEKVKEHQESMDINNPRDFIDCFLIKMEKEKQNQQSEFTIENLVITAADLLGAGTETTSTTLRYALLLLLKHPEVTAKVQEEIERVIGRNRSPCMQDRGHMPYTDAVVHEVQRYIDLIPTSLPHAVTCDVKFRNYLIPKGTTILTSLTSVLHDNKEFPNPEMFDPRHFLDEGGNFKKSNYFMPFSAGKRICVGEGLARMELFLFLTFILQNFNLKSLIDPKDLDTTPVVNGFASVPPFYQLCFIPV
# Sequence of Glucocorticoid receptor (Homo sapiens) (P04150 whole entry, looked up, the tested form may be a part): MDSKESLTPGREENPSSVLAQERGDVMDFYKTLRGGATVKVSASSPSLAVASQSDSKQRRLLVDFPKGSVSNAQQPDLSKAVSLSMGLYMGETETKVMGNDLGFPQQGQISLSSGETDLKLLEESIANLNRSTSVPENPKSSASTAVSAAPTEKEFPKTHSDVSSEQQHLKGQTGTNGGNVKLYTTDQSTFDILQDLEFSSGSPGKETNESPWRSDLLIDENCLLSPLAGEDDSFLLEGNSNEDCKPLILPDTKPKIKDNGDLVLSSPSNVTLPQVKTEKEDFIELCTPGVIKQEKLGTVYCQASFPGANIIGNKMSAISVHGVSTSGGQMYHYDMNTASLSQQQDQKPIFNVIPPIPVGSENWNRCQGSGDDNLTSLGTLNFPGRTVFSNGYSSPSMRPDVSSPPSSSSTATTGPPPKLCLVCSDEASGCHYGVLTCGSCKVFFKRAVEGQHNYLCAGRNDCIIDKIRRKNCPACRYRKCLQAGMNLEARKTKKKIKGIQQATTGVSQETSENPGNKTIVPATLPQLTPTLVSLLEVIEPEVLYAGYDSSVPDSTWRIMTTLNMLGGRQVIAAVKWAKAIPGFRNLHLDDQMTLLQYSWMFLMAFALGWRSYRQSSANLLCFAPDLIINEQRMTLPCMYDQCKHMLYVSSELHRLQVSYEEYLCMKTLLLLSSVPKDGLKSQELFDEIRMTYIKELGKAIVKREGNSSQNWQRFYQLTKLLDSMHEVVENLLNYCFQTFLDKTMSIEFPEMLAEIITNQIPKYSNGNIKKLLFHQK
# Sequence of DNA dC->dU-editing enzyme APOBEC-3G (Homo sapiens) (Q9HC16 whole entry, looked up): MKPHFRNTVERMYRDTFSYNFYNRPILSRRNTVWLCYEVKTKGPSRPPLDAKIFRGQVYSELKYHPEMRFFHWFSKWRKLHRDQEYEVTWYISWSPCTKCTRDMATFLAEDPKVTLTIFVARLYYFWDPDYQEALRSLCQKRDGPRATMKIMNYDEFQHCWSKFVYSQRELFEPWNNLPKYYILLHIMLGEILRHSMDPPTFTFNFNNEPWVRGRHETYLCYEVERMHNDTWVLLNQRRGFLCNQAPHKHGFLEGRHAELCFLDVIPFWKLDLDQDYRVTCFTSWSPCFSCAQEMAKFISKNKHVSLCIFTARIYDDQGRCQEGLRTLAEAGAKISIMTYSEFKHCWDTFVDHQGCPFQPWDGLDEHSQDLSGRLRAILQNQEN
# Sequence of Luciferin 4-monooxygenase (Photinus pyralis) (P08659 whole entry, looked up): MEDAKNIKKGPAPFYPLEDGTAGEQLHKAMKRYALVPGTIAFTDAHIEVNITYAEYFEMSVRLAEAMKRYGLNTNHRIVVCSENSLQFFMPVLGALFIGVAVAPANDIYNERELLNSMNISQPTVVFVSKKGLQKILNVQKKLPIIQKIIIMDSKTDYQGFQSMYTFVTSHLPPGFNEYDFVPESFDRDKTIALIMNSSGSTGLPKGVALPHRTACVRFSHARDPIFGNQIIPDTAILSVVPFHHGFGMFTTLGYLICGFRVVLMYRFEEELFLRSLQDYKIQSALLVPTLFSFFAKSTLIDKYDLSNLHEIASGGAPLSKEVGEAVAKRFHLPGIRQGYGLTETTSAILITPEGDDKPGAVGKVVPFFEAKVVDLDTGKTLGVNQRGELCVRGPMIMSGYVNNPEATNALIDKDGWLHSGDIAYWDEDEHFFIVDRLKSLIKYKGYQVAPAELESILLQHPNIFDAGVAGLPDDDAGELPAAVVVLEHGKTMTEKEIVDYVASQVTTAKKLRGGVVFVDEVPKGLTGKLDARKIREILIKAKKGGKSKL
Compound,Potency [1],Potency [2] [µM],Potency [3] [µM],Potency [4],Potency [5],Potency [6],Potency [7],Potency [8],outcome [9],Potency [10],Potency [11],Potency [12]
C=C1CC[C@@H](O)C/C1=C/C=C1\CCC[C@]2(C)[C@@H]1CC[C@H]2[C@@H](C)CCCC(C)C,inactive,> 46,> 46,inactive,inactive,inactive,inactive,inactive,–,–,–,–
CC(C)OC(=O)c1cc2c(OC[C@@H](O)CNC(C)(C)C)cccc2[nH]1,31.6 µM (active),> 46,> 46,inactive,–,–,–,–,inactive,inactive,–,–
COc1ccc2c(=O)cc(-c3ccccc3)oc2c1O,0.0158 µM (active),> 46,> 46,inactive,inactive,15.8 µM (active),inactive,5.01 µM (active),inactive,–,inactive,–
CC(=O)Oc1cc(OC(C)=O)c2c(=O)cc(-c3ccc(OC(C)=O)c(OC(C)=O)c3)oc2c1,3.16 µM (active),> 46,> 46,10 µM (active),inactive,inactive,inactive,inactive,inactive,–,inactive,–
C=C1CC[C@@H]2[C@](C)(CC[C@@H](O)[C@]2(C)CO)[C@@H]1C/C=C1/C(=O)OC[C@H]1O,inactive,> 46,> 46,inactive,inactive,inactive,inactive,inactive,–,–,–,–
C/C(=C\CNc1ncnc2c1ncn2[C@@H]1O[C@@H](CO)[C@@H](O)[C@H]1O)CO,inactive,> 46,> 46,inactive,inactive,inactive,inactive,inactive,–,–,–,–
Cc1ccc(C[C@H](Cc2nc3ccccc3[nH]2)c2nc3ccccc3[nH]2)cc1,3.98 µM (active),> 46,> 46,inactive,inactive,12.6 µM (active),0.0794 µM (active),–,–,–,–,–
OC[C@@H]1O[C@@H](n2cnc3c(NCc4ccco4)ncnc32)[C@H](O)[C@H]1O,inactive,> 46,> 46,inactive,inactive,inactive,inactive,–,–,–,–,–
O=c1cc(-c2ccc(O)cc2O)oc2ccccc12,1.26 µM (active),> 46,> 46,inactive,inactive,5.01 µM (active),inactive,–,inactive,–,inactive,3.16 µM (active)
